Screening data deposited in PubChem BioAssay by National Center for Advancing Translational Sciences (NCATS).
Sampled rows, rich in hits. Any-hit rate of the full collection: about 18%.
IL1B secr inh: inhibitors of inflammasome signaling (IL-1 beta secretion). THP-1 LPS/ATP IL-1B secretion, AlphaLISA, 16 h; hits give low values. activity change, % at 57.5 µM. hit rate 4.7% among 360,000. AID 743279; in the data active = activity change below about -50%; inconclusive = mostly about -30% to -49%; also: % is scaled to controls: 0 for no effect and ±100 for the full control effect
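THP-1 cells pretreated 1 hr with compounds (up to 57.5 uM final), then stimulated with LPS (250 ng/mL final) plus ATP (1.25 mM final); secreted IL-1B measured by AlphaLISA after 16 hr, decreased signal indicating inhibition.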
TDP1 block: inhibitors of human tyrosyl-DNA phosphodiesterase TDP1; Q9NUW8; recombinant TDP1, AlphaScreen DNA substrate cleavage; Potency, µM (series often up to 130 µM), inactives show top-dose activity change, negative = inhibition, actives largely listed as inhibitors; hit rate 0.28% among 350,000; AID 485290; also: potency is read from the fitted curve at half-maximal effect; % is scaled to controls: 0 for no effect and ±100 for the full control effect; nearly all actives have a fitted effect of over 40% in size
Target sequence (Q9NUW8 whole entry, looked up): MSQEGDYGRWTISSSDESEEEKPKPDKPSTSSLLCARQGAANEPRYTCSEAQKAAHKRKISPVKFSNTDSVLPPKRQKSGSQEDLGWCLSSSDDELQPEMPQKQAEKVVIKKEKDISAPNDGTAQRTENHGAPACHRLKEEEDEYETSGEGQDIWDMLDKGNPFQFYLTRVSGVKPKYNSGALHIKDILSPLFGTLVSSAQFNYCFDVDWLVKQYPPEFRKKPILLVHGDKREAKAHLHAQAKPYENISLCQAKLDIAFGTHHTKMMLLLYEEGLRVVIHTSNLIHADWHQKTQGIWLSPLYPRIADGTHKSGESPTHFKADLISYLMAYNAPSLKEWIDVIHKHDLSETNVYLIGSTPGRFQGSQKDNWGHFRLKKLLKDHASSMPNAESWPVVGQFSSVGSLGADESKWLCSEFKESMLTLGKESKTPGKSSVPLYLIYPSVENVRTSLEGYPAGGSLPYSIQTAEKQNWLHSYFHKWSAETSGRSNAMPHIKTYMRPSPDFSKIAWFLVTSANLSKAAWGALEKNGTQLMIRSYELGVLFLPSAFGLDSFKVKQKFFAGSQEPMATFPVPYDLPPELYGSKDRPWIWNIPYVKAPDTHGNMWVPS
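Signal: AlphaScreen proximity between streptavidin donor and anti-FITC acceptor beads on intact substrate. Reaction: Tdp1 1 nM, substrate 15 nM final, 5 min RT after 15 min compound preincubation.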
HepG2 viability: kills HepG2 cells in TGF-b inhibitor counter-screen; HepG2 CAGA-GFP viability, ATP luminescence, 18 h; Potency, µM (doses to about 46.1 µM), for the others: at the highest dose activity change, negative = cytotoxicity, actives largely listed as cytotoxic; hit rate 0.76% among 410,000; also: potency is read from the fitted curve at half-maximal effect
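HepG2 CAGA-GFP cells (1000/well, DMEM with 1% FBS) received compound, then TGF-beta at 500 pg/mL final, and were incubated 18 hours at 37 degrees C. Viability was read by CellTiter-Glo luminescence. Media-only wells were set as complete cell-killing and DMSO as no toxicity.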
TDP1 cell CPT: DT40-hTDP1 cell growth loss with CPT; Potency, µM (doses to about 46.2 µM), inactives show at the top dose activity change, negative = growth inhibition, hits mostly inhibitors; chicken DT40 Tdp1-/-;hTDP1 cells + 20 nM CPT, ATP luminescence, 48 h; AID 686979; hit rate 12% among 420,000; also: potency is read from the fitted curve at half-maximal effect; % is scaled to controls: 0 for no effect and ±100 for the full control effect; nearly all actives have a fitted effect of over 55% in size
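Chicken DT40 Tdp1-/- cells complemented with human TDP1, 400 cells/well, exposed to compounds plus 20 nM camptothecin for at least 48 h at 37 C; viability read as ATP content by CellTiter-Glo luminescence.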
TGFb inhibitor: blocks TGF-b signaling; Potency, µM (highest dose often 46.1 µM), without a hit: at the highest dose activity, negative = inhibition, actives largely listed as inhibitors; HepG2 CAGA-GFP TGF-b/SMAD3 reporter, GFP fluorescence, 18 h; TGF-beta stimulated, 500 pg/mL final; hit rate 1.2% among 410,000; also: potency is read from the fitted curve at half-maximal effect; % is scaled to controls: 0 for no effect and ±100 for the full control effect; nearly all actives have a fitted effect of over 65% in size
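Per well, imaged GFP fluorescence of HEPG2 CAGA-GFP cells gives the signal; cells get compound, then TGF-beta (500 pg/mL final), 18 h at 37 degrees C; %Activity versus -TGF-beta and +DMSO controls.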
TDP1 cell noCPT: qHTS for Inhibitors of human tyrosyl-DNA phosphodiesterase 1 (TDP1): qHTS in cells in absence of CPT; AID 686978, 2013; Potency, µM (doses to about 46.2 µM), inactives show at the highest dose activity change, negative = growth inhibition, actives largely listed as inhibitors; DT40 Tdp1-/- hTDP1 cells, no CPT, ATP luminescence, 48 h; hit rate 15% among 420,000; also: potency is read from the fitted curve at half-maximal effect; % is scaled to controls: 0 for no effect and ±100 for the full control effect; nearly all actives have a fitted effect of over 55% in size
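No-CPT arm: Tdp1-/-;hTDP1 DT40 cells (400/well) plus compounds, incubated ≥48 hr at 37 °C. Readout CellTiter-Glo luminescence.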
* marks the source's active call; other numbers are inactive results; i = inactive; ? = inconclusive; . = no result given; [ ] = another dose, or the depositor's remark. Unless noted, calls follow the shape of the dose curve; as a rule, active = well fitted curve in the direction sought with a large enough effect; inconclusive = small, poorly fitted or top-dose-only effect, or another doubt; inactive = no such curve, though single readings can be large; an effect the other way counts as inactive or inconclusive.

SMILES	IL1B secr inh	TDP1 block	HepG2 viability	TDP1 cell CPT	TGFb inhibitor	TDP1 cell noCPT
COc1cc(C2NC(=S)NC3=C2CCc2ccccc23)cc(OC)c1OC (stereo unspecified)	45.4	8.2%	-0.7%	-12.3%	3.9%	?
COc1cccc(/C=N/NC(=O)CNC(=O)c2cccs2)c1O	112.2	6.2%	0.1%	5.8µM*	-18.6%	9.2µM*
CC(C)OCCCn1c(SCC(=O)Nc2ccc(F)cc2)nc2c(sc3ccccc32)c1=O	.	3.4%	-5.3%	-25.6%	-3.0%	-13.1%
CCCCn1c(SCC(=O)c2cc(OC)ccc2OC)nc2cc(S(N)(=O)=O)ccc21	19.6	2.9%	-15.0%	0.2%	-1.5%	-19.3%
CCCN(CCC)CCNC(=O)C1CCCN(S(=O)(=O)c2cccc3nsnc23)C1 (stereo unspecified)	.	-2.3%	-7.0%	10.1%	?	-11.1%
CC(=O)CCc1c(C)c2cccc(C)c2[nH]c1=O	-15.3	5.1%	-12.9%	18.4µM*	-3.0%	?
COCCn1c(COC)nc2ccccc21	33.0	-3.3%	6.2%	1.4%	13.3%	-1.3%
Cc1ccc(C(=O)Nc2ccc(C(=O)OCc3cc(=O)n4ccsc4n3)cc2)cc1	.	22.4µM*	4.0%	18.0%	-1.9%	0.3%
Cc1n(CC(O)COC2CCCCC2)c2ccccc2[n+]1C (stereo unspecified)	10.6	2.8%[56.1 µM]	0.6%	?	0.0%	13µM*
CCOC(=O)c1c(C)[nH]c(C)c1S(=O)(=O)NCc1ccc(OCC)cc1	-10.7	3.0%	-1.8%	-6.3%	0.6%	5.7%
COCC(=O)N1CCC(Oc2ccc(C(=O)NCCCC3CCCC3)cc2)CC1	i	4.7%	-22.1%	13µM*	?	18.4µM*
COc1ccc(CCNC(=S)Nc2cccc(C)c2C)cc1	18.0	4.7%	2.2%	?	4.2%	?
Cc1ccc(-n2nc3c(c2NC(=O)C2CC2)CS(=O)(=O)C3)cc1	-16.3	1.9%	-0.6%	-0.1%	-2.0%	40.5%
C=CCN(c1ccccc1OC)S(=O)(=O)c1cccc(C(=O)OCC(=O)c2c[nH]c3ccccc23)c1	-1.6	1.1%	-0.3%	?	0.0%	23.1µM*
CC(C)Sc1ccc([N+](=O)[O-])cc1C(=O)Nc1ccncc1	4.5	8.6%	4.7%	-4.1%	19.2%	-18.2%
CCOC(=O)C1(C)CCN1C(=O)c1ccc(-c2ccccc2)cc1 (stereo unspecified)	0.3	.	-12.5%	-82.1%	-9.2%	14.6µM*
Cc1ccc(NC(=O)c2cc3c(=O)n(Cc4cccnc4)ccc3nc2C)cc1F	.	3.2%	0.4%	-11.6%	16.6%	-18.7%
O=C(NCCS(=O)(=O)N1CCN(c2cccc(Cl)c2)CC1)c1cc(=O)c2ccccc2o1	-3.9	0.5%	-1.6%	?	-2.5%	2.06µM*
Cc1ccc(NC(=O)C2CCCN(S(=O)(=O)c3cccc4nsnc34)C2)cc1C (stereo unspecified)	.	7.0%	-23.7%	?	-27.5%	18.4µM*
COc1ccc2c(c1)[nH]c1c(Cl)ncnc12	-95.4*	-2.6%	3.7%	?	9.9%	?
CCOc1ccc(-n2c(=O)c3sc4ccccc4c3n(Cc3ccc(F)cc3)c2=O)cc1	.	6.4%	0.0%	-4.9%	-7.2%	?
COc1ccc(C(CC(=O)Nc2ccc(C)c(C)c2)N2Cc3ccccc3C2=O)cc1OC (stereo unspecified)	.	2.8%	-20.3%	14.6µM*	-12.6%	20.6µM*
CCC/C=C/c1ccc(CN2C(C)C(=O)N(Cc3cn(CCC4OCCCO4)nn3)CCS2(=O)=O)cc1 (stereo unspecified)	-24.3	.	-11.0%	?	-18.9%	13µM*
Cc1noc(C)c1C(=O)OCC(=O)Nc1ccccc1SCC#N	19.5	1.1%	5.2%	-4.7%	9.9%	3.6%
Cc1c(Cl)cccc1NC(=S)NCCc1ccc(F)cc1	-82.2*	.	-18.0%	-26.6%	?	-19.5%
SMILES	IL1B secr inh	TDP1 block	HepG2 viability	TDP1 cell CPT	TGFb inhibitor	TDP1 cell noCPT
COC(=O)c1ccc(CSc2nc3ccccc3c(=O)n2C)o1	?	9.6%	-8.5%	14.6µM*	-21.1%	?
COC(=O)[C@]12CCCCC=C1N(Cc1ccc3c(c1)OCO3)C(=O)[C@H](CC(=O)NCc1ccc(OC)c(OC)c1)C2	-19.4	.	.	?	.	?
Cc1ccc(-c2csc(NCCn3c(C(F)(F)F)nc4ccccc43)n2)cc1	49.6	.	-27.6%	?	-6.5%	?
Cc1cc(C)cc(NC(=O)OCCN2CCN(Cc3ccccc3)CCC2=O)c1	-0.8	11.2%	-19.1%	-22.9%	-11.0%	23.1µM*
Cc1ccc(C)c2[nH]c(=O)c(CN(Cc3ccc4c(c3)OCO4)Cc3nnnn3Cc3ccco3)cc12	-60.2*	4.4%	-20.0%	?	3.1%	?
COc1cc(C(=O)Nc2nc(-c3ccc(C)cc3)cs2)ccc1OCC(=O)N1CCOCC1	-10.9	0.0%	-6.9%	23.1µM*	7.6%	20.6µM*
CCOc1ccc(-n2nc3c(SCCN4CCCC4)nnc(C)c3c2C)cc1	-96.7*	5.5%	-0.1%	0.5%	-4.1%	-25.1%
Cc1ccc(CNC(=O)CCCCCn2c(=O)c3sccc3n(CC(=O)Nc3c(C)cc(C)cc3C)c2=O)cc1	.	0.9%	16.8%	11.2%	12.4%	4.8%
CCn1c2ccccc2c2cc(CNCCCN3CCOCC3)ccc21	-14.5	6.0%	-38.9%	20.6µM*	?	16.4µM*
Fc1cccc(NC(=S)NCCc2ccccc2)c1	-10.2	-8.1%	-23.9%	?	-25.0%	20.6µM*
Cc1ccccc1CNC(=O)C(=O)NCCC1CCCCN1S(=O)(=O)c1ccccc1 (stereo unspecified)	-3.9	-2.5%	-14.8%	16.4µM*	?	18.4µM*
